From PubChem BioAssay (NCATS)
Records with an inconclusive call do not appear. Calls of active or inactive are those of the source. Unless noted, calls follow the shape of the dose curve; as a rule, active = well fitted curve in the direction sought with a large enough effect; inconclusive = small, poorly fitted or top-dose-only effect, or another doubt; inactive = no such curve, though single readings can be large; an effect the other way counts as inactive or inconclusive.

Key:
[1] = target: 3',5'-cyclic-AMP phosphodiesterase 4B (Homo sapiens) (UniProt Q07343); experiment: qHTS Assay for Inhibitors of PDE-IV (AID 607; active = well fitted activation curve with a large enough effect in the main read-out, with a control signal flat, not every such curve was filed as active; also: potency is read from the fitted curve at half-maximal effect)
Chain of 3',5'-cyclic-AMP phosphodiesterase 4B (Homo sapiens) (Q07343 whole entry, looked up): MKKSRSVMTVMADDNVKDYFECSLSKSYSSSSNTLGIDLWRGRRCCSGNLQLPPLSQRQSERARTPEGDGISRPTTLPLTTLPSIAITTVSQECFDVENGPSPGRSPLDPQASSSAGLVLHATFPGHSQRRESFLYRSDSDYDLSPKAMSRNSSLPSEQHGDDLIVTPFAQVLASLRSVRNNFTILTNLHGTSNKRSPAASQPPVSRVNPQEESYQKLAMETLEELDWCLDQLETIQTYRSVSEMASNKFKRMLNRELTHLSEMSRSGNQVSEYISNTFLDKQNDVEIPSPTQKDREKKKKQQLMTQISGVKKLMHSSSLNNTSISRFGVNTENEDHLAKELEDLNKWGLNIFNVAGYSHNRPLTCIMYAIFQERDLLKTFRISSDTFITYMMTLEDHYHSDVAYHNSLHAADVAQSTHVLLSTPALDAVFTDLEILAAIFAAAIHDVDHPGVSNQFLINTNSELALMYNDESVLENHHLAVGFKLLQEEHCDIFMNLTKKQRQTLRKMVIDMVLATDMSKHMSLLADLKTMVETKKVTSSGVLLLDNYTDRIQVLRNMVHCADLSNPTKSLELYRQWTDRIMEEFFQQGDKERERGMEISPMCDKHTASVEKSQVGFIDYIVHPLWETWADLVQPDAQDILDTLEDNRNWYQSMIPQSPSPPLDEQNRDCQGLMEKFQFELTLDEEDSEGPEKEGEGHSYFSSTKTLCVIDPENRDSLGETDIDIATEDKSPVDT
Summary of the method: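 The readout is membrane depolarisation from a cAMP-sensing CNG channel, detected with a potential dye at ex 535/em 590. Cells were HEK293-derived (endogenous PDE-IV) at 1000 cells/well, titrated up to 22.9 uM final.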

[2] = Cellular Toxicity (caspase-3) HepG2 (AID 654);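 also: cells exposed to compound for 16 hours before reading; 0% = DMSO alone and 100% = caspase signal from 100 µM tamoxifen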
Summary of the method: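 Caspase 3/7 activation is measured as a luminescence increase (aminoluciferin substrate) after 16 h compound exposure of human hepatocarcinoma HepG2 cells. AC50 values are Hill fits, scaled between DMSO baseline and 100 uM tamoxifen stimulation.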

[3] = Cellular Toxicity (caspase-3) Jurkat (AID 655);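 also: cells exposed to compound for 16 h at 37 °C before reading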; also: potency is read from the fitted curve at half-maximal effect
Summary of the method: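 Luminescent Caspase-Glo 3/7 read-out (20 min, room temperature) after 16 h compound treatment at 37 C of 5000 Jurkat cells per well. AC50 derived by Hill-equation fitting, scaled between DMSO basal and 100 uM tamoxifen stimulation.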

[4] = Cellular Toxicity (caspase-3) HUV-EC-C (AID 656);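 also: 0% = DMSO basal and 100% = 100 µM tamoxifen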
Summary of the method: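 Luminescent Caspase-Glo 3/7 readout after 16 h, 37 °C compound exposure of HUV-EC-C endothelial cells, 1000 per well, complete medium. AC50 derived by Hill fitting, with DMSO as baseline and 100 uM tamoxifen as full activation.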

[5] = Cellular Toxicity (caspase-3) BJ (AID 658);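 also: cells exposed to compound for 16 hours; 0% = DMSO basal and 100% = 10 µM staurosporine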
Summary of the method: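 Caspase-Glo 3/7 luminescence, read 1 hr after reagent at room temperature, in normal BJ fibroblasts exposed 16 hours at 37 °C. AC50 values from Hill-equation concentration-response, scaled between DMSO basal and 10 uM staurosporine as 100%.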

[6] = Cellular Toxicity (caspase-3) MRC-5 (AID 659); conditions: Potency: caspase-3 activation; also: potency is read from the fitted curve at half-maximal effect;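 as to caspase-3 activation: 0% = DMSO basal and 100% = 10 µM staurosporine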
Summary of the method: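 Luminescent Caspase-Glo 3/7 read-out (1 h, room temperature) after a 16 h, 37 °C compound exposure of MRC-5 lung fibroblasts at 1500 cells/well. Concentration-response AC50 from Hill equation; 0% DMSO, 100% 10 uM staurosporine.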

[7] = Cellular Toxicity (caspase-3) Mesangial (AID 660);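 also: combined caspase 3 and 7 activity read by Caspase-Glo luminescence; cells exposed to compound for 16 h before the caspase read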
Summary of the method: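 Caspase 3/7 activation measured by Caspase-Glo 3/7 luminescence (20 min, room temperature) following 16 h exposure of mesangial cells (1000/well); AC50 from Hill-equation fit, normalized to DMSO and 100 uM tamoxifen.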

[8] = Cellular Toxicity (caspase-3) SK-N-SH (AID 661); conditions: SK-N-SH caspase-3 activation, qHTS; caspase-3 activation: at 91.7 µM (top of the series), DMSO as zero, staurosporine as full;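 also: cells exposed to compound for 16 hours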; also: potency is read from the fitted curve at half-maximal effect;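 as to caspase-3 activation: 0% = DMSO basal and 100% = 10 µM staurosporine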
Summary of the method: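 Caspase 3/7 activation was read by luminogenic substrate cleavage after 16 hour treatment of SK-N-SH cells. Signal was scaled between DMSO and 10 uM staurosporine, and concentration-response data were fitted with the Hill equation for AC50.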

[9] = Cellular Toxicity (caspase-3) H-4-II-E (AID 663);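 also: cells exposed to compound for 16 hr before readout; 0% = DMSO basal and 100% = 100 µM tamoxifen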
Summary of the method: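 Caspase 3/7 activation measured by luminescent aminoluciferin substrate cleavage after 16 hr compound treatment of H-4-II-E cells in complete medium. Increase normalized between DMSO (basal) and 100 uM tamoxifen (100%); Hill-equation AC50 from concentration-response.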

[10] = Cellular Toxicity (caspase-3) Hek293 (AID 664);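 also: cells exposed to compound for 16 h at 37 °C before readout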
Summary of the method: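 Concentration-response qHTS: caspase 3/7 activation measured by luminescent aminoluciferin substrate cleavage after 16 h compound exposure of Hek 293 cells. AC50 from Hill equation, with DMSO as basal and 100 uM tamoxifen as 100%.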

CC(C)[N+](C)(CCOC(=O)C1c2ccccc2Oc2ccccc21)C(C)C
inactive: Potency [1]

O=C(O)CP(=O)(O)O
inactive: Potency [1]

CCn1nc(C(=O)O)c(=O)c2cc3c(cc21)OCO3
inactive: Potency [1]

O=C(O)CN(CCN(CC(=O)O)CC(=O)O)CCN(CC(=O)O)CC(=O)O
inactive: Potency [1]

CC[N+](C)(C)c1cccc(O)c1
inactive: Potency [1]

CN=C(NC#N)NCCSCc1nc[nH]c1C
inactive: Potency [1] | outcome [2] | Potency [3] | outcome [4] | outcome [5] | Potency [6] | outcome [7] | caspase-3 activation [8] -1.11% | outcome [9] | outcome [10]

COC(=O)[C@H]1[C@H]2C[C@@H]3c4[nH]c5cc(OC)ccc5c4CCN3C[C@H]2C[C@@H](OC(=O)c2cc(OC)c(OC)c(OC)c2)[C@@H]1OC
inactive: outcome [4] | outcome [7] | outcome [10]
active: Potency [6] 31.6 µM | caspase-3 activation [8] 87.8%

NC(=O)N1c2ccccc2C=Cc2ccccc21
inactive: Potency [1] | outcome [2] | Potency [3] | outcome [4] | outcome [5] | Potency [6] | outcome [7] | caspase-3 activation [8] 0.961% | outcome [9] | outcome [10]

CCC(=O)c1ccc2c(c1)N(CCCN(C)C)c1ccccc1S2
inactive: Potency [1]

CN(C)CCOC(=O)COc1ccc(Cl)cc1
inactive: Potency [1]

CC(=O)Nc1nnc(S(N)(=O)=O)s1
inactive: Potency [1]

Brc1c(NC2=NCCN2)ccc2nccnc12
inactive: Potency [1]

CCCN(CCC)CCc1cccc2c1CC(=O)N2
inactive: Potency [1]

COc1ccc(CN(CCN(C)C)c2ccccn2)cc1
inactive: Potency [1] | outcome [2] | Potency [3] | outcome [4] | outcome [5] | Potency [6] | outcome [7] | caspase-3 activation [8] -0.853% | outcome [9] | outcome [10]

CN(C)CCCN1c2ccccc2Sc2ccccc21
inactive: Potency [1]

CN(C)CCN(Cc1cccs1)c1ccccn1
inactive: Potency [1]

CCCCNc1ccc(C(=O)OCCN(C)C)cc1
inactive: Potency [1]

CCOC(=O)c1cnc2c(cnn2CC)c1NN=C(C)C
active: Potency [1] 0.951 µM

Nc1ncn([C@@H]2O[C@H](CO)[C@@H](O)[C@H]2O)c(=O)n1
active: Potency [3] 2 µM | Potency [8] 31.6 µM
inactive: outcome [2] | outcome [4] | outcome [5] | Potency [6] | outcome [7] | outcome [9] | outcome [10]

CC(C)(Oc1ccc(CCNC(=O)c2ccc(Cl)cc2)cc1)C(=O)O
inactive: Potency [1]

CCCCNC(=O)NS(=O)(=O)c1ccc(C)cc1
inactive: Potency [1] | outcome [2] | Potency [3] | outcome [4] | outcome [5] | Potency [6] | outcome [7] | caspase-3 activation [8] -0.361% | outcome [9] | outcome [10]

CCCC(C(=O)OCCN(CC)CC)(c1ccccc1)c1ccccc1
inactive: Potency [1]

O=c1[nH]c(=O)n([C@H]2C[C@H](O)[C@@H](CO)O2)cc1Br
inactive: outcome [2] | Potency [3] | outcome [4] | outcome [5] | Potency [6] | outcome [7] | caspase-3 activation [8] -0.482% | outcome [9] | outcome [10]

CCN(CC)CCNC(=O)c1ccc(NC(C)=O)cc1
inactive: Potency [1]

NC(N)=NC(=O)Cc1c(Cl)cccc1Cl
inactive: Potency [1]

NC(=Nc1ccccc1)Nc1ccccc1
inactive: outcome [2] | Potency [3] | outcome [4] | outcome [5] | Potency [6] | outcome [7] | caspase-3 activation [8] 0.122% | outcome [9] | outcome [10]

Nc1nc(N)c2nc(-c3ccccc3)c(N)nc2n1
inactive: Potency [1] | outcome [4] | outcome [7] | outcome [9] | outcome [10]

CC(=O)Oc1cc(C(C)C)c(OCCN(C)C)cc1C
inactive: Potency [1]

CCc1cccc(N(C)C(N)=Nc2cccc3ccccc23)c1
inactive: Potency [1]

CCCCOCCOCCOCc1cc2c(cc1CCC)OCO2
inactive: outcome [2] | Potency [3] | outcome [4] | outcome [5] | Potency [6] | outcome [7] | caspase-3 activation [8] 1.34% | outcome [9] | outcome [10]

COc1cc(Cc2cnc(N)nc2N)cc(OC)c1OC
inactive: Potency [1] | outcome [2] | Potency [3] | outcome [4] | outcome [5] | Potency [6] | outcome [7] | caspase-3 activation [8] 0.291% | outcome [9] | outcome [10]

CN(C)CC/C=C1\c2ccccc2COc2ccccc21
inactive: Potency [1]

Cc1scc2c1N(C(=O)CN1CCN(C)CC1)c1ccccc1NC2=O
inactive: Potency [1]

CN1CCN(C2=Nc3ccccc3Oc3ccc(Cl)cc32)CC1
inactive: Potency [1]

O=C(O)CCCCCCCC(=O)O
inactive: Potency [1]

CN(C(=O)CCCOc1ccc2[nH]c(=O)ccc2c1)C1CCCCC1
inactive: Potency [1]

Cc1ccc(=O)n(-c2ccccc2)c1
inactive: Potency [1]

CC(C)NNC(=O)c1ccncc1
inactive: Potency [1]

COC(=O)[C@@H](N)Cc1ccc(O)c(O)c1
inactive: Potency [1]
